These results are taken from the supplement of paper PMC13380429.

Unmarked numbers belong to inactive results.

For this experiment, the system named is Vero E6 infected with SARS-CoV-2. Description: inhibition of SARS-CoV-2 cytopathic effect; higher = more antiviral protection, active = above 15. The settings on record: 48 h. A general note: Cytopathic effects are the visible damage that an infection or toxin causes in cultured cells.

As for `COC(=O)c1ccc2c(c1)NC(=O)/C2=C(\Nc1ccc(N(C)C(=O)CN2CCN(C)CC2)cc1)c1ccccc1` [nintedanib], the “inhibition of SARS-CoV-2 cytopathic effect” value (from here on “inhibition”) (1 nM) is -1.36%; the “inhibition” value (8.33 nM) was -3%; the “inhibition” value (100 nM) is -0.71%; the “inhibition” value (833.33 nM) is 0.19%; the “inhibition” value (10000 nM) is 0%.

For `Cc1ccc(C(C)C)c(O)c1` [thymol], the “inhibition” value (1 nM) was 2.55%; the “inhibition” value (8.33 nM) was -2.55%; the “inhibition” value (100 nM) was -2.75%; the “inhibition” value (833.33 nM) is -1.48%; the “inhibition” value (10000 nM) is -1.32%.

With `C[C@@H]1NC(=O)[C@@H](N)CNC(=O)[C@H](C2CCNC(=N)N2)NC(=O)/C(=C/NC(N)=O)NC(=O)[C@H](CNC(=O)CC(N)CCCN)NC1=O.N=C1NCC[C@H]([C@@H]2NC(=O)/C(=C/NC(N)=O)NC(=O)[C@H](CNC(=O)C[C@@H](N)CCCN)NC(=O)[C@H](CO)NC(=O)[C@@H](N)CNC2=O)N1` [capreomycin], the “inhibition” value is 0.56% (1 nM); -0.28% (8.33 nM); -1.08% (100 nM); 0.24% (833.33 nM); 2.53% (10000 nM).

Consider `Cc1ncc(CO)c(C=O)c1O` [pyridoxal], for which the “inhibition” value is, setting by setting: (1 nM) 4.33%; (8.33 nM) 2.21%; (100 nM) 0.26%; (833.33 nM) -1.64%; (10000 nM) 1.19%.

On to `Oc1cc(O)cc(/C=C/c2ccc(O)c(O)c2)c1` [piceatannol], for which the “inhibition” value reads like this: (1 nM) 2.41%; (8.33 nM) -0.84%; (100 nM) -0.97%; (833.33 nM) 0.83%; (10000 nM) 2.32%.

Turning to `O=C1CN2Cc3c(ccc(Cl)c3Cl)N=C2N1` [anagrelide], the “inhibition” value (1 nM) was 0.79%; the “inhibition” value (8.33 nM) is -0.94%; the “inhibition” value (100 nM) was -1.24%; the “inhibition” value (833.33 nM) was -0.35%; the “inhibition” value (10000 nM) is 0.92%.

As to `CC(=O)Oc1ccc(C(c2ccc(OC(C)=O)cc2)c2ccccn2)cc1` [bisacodyl], the “inhibition” value is, setting by setting: (1 nM) 0.11%; (8.33 nM) -1.99%; (100 nM) -2.25%; (833.33 nM) 1.04%; (10000 nM) 2.49%.

Regarding `O[C@H]1[C@H]2[C@H](O)CCCN2C[C@H]1O` [swainsonine], the “inhibition” value by setting is: (1 nM) -4.09%; (8.33 nM) 2.85%; (100 nM) 1.87%; (833.33 nM) -1.43%; (10000 nM) -5.03%.

Consider `CC(=O)[C@H]1CC[C@H]2[C@@H]3CC[C@H]4C[C@](C)(O)CC[C@]4(C)[C@H]3CC[C@]12C` [ganaxolone], for which the “inhibition” value was -0.23% (1 nM); 4.47% (8.33 nM); 1.85% (100 nM); 0.7% (833.33 nM); 0.84% (10000 nM).

With `CN(CCOP(=O)(O)O)C(=N)N` [creatinol-phosphate], the “inhibition” value reads like this: (1 nM) -1.02%; (8.33 nM) 2.42%; (100 nM) 0.89%; (833.33 nM) -2.46%; (10000 nM) -1.58%.

Regarding `C[N+]1([O-])[C@@H]2C[C@@H](OC(=O)[C@H](CO)c3ccccc3)C[C@H]1[C@@H]1O[C@@H]12` (stereo not given in full) [scopolamine-N-oxide], the “inhibition” value (1 nM) is 7.18%; the “inhibition” value (8.33 nM) is 4.58%; the “inhibition” value (100 nM) was 3.81%; the “inhibition” value (833.33 nM) is 13.6%; the “inhibition” value (10000 nM) was 3.51%.

Regarding `CCCCNc1nc(N)c2[nH]c(=O)n(Cc3ccc(OCCN(C)C)nc3)c2n1`, the “inhibition” value was -1.79% (1 nM); 0.48% (8.33 nM); 2.36% (100 nM); -0.4% (833.33 nM); -0.44% (10000 nM).

Take `CC(C)N(C[C@H]1O[C@@H](n2cnc3c(N)ncnc32)[C@H](O)[C@@H]1O)[C@H]1C[C@@H](CCc2nc3cc(C(C)(C)C)ccc3[nH]2)C1`: the “inhibition” value (1 nM) is 1.37%; the “inhibition” value (8.33 nM) is 1.4%; the “inhibition” value (100 nM) was 1.55%; the “inhibition” value (833.33 nM) was 3.8%; the “inhibition” value (10000 nM) was 4.66%.

As for `COc1ccccc1OCC(O)COC(N)=O` (stereo not given) [methocarbamol], the “inhibition” value reads like this: (1 nM) -1.87%; (8.33 nM) -0.67%; (100 nM) -0.79%; (833.33 nM) 2.32%; (10000 nM) 1.06%.

In the case of `C[N+](C)(C)NCCC(=O)O` [meldonium], the “inhibition” value reads like this: (1 nM) -1.15%; (8.33 nM) -0.85%; (100 nM) -2.99%; (833.33 nM) -0.28%; (10000 nM) -2.51%.

With `CC1(C)OC(=O)NC1=O` [dimethadione], the “inhibition” value reads like this: (1 nM) -1.41%; (8.33 nM) -1.5%; (100 nM) 0.11%; (833.33 nM) 0.78%; (10000 nM) 0.15%.

`N#Cc1ccc(-c2ccc(S(=O)(=O)Nc3cccc(N)n3)cc2)cc1`: the “inhibition” value (1 nM) is 0.14%; the “inhibition” value (8.33 nM) was 3.14%; the “inhibition” value (100 nM) was -0.56%; the “inhibition” value (833.33 nM) was 0.76%; the “inhibition” value (10000 nM) was 1.78%.

Consider `O=C(O)CCC(=O)Nc1ccc(S(=O)(=O)Nc2nccs2)cc1` [succinylsulfathiazole], for which the “inhibition” value by setting is: (1 nM) -0.25%; (8.33 nM) 0.46%; (100 nM) 0.51%; (833.33 nM) 0.85%; (10000 nM) -0.56%.

As to `COc1ccc2cc1Oc1ccc(cc1)C[C@H]1c3cc(c(OC)cc3CCN1C)Oc1c(OC)c(OC)cc3c1[C@H](C2)N(C)CC3` [tetrandrine], the “inhibition” value is -2.72% (1 nM); -0.14% (8.33 nM); -1.04% (100 nM); -2.19% (833.33 nM); 69.3% (active) (10000 nM).
